About 14,000 (4.5%) of roughly 310,000 compounds showed an effect of 50% or more. Effects have a minus sign here. This is one part of a sample in which strong results are shown more often than they occur.

The values that follow come from article PMC4336329 (PLoS ONE, 2015).
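Further: peak tail current of the secondary pulse compared with the same well before compound.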

The target in the assay is human ether-à-go-go-related gene (hERG) potassium channel (human, UniProt Q12809). In words: primary screen, population patch clamp on CHO cells stably expressing hERG; higher = less effect of the substance.
Sequence of human ether-à-go-go-related gene (hERG) potassium channel (Q12809 whole entry, looked up): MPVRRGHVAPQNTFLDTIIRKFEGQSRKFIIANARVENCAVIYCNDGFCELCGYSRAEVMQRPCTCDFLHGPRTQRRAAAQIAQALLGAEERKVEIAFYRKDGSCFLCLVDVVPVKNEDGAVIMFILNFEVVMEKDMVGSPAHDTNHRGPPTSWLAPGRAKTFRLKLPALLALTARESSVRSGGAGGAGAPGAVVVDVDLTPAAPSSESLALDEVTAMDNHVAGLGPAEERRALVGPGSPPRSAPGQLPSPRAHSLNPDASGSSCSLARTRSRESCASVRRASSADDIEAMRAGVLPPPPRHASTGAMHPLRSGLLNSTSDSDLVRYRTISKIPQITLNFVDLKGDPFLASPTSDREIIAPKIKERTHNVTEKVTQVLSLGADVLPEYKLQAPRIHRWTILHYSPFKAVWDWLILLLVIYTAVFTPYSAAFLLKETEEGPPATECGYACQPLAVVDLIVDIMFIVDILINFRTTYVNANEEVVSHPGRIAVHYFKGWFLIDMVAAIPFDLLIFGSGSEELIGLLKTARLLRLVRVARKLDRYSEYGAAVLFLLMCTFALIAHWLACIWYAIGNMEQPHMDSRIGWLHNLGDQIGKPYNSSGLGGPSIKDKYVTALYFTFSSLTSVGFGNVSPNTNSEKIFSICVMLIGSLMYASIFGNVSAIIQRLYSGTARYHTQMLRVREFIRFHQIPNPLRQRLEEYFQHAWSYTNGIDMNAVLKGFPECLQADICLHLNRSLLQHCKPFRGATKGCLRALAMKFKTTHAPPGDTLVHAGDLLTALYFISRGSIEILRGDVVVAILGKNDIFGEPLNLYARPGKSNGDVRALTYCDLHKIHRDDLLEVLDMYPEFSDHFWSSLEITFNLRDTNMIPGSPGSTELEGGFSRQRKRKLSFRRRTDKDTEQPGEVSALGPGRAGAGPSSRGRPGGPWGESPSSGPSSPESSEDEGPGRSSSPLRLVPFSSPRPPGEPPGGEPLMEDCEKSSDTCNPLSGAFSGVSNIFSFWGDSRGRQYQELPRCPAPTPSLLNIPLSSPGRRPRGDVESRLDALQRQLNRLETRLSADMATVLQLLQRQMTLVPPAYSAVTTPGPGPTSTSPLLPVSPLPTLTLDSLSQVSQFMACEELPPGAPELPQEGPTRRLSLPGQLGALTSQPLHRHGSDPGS
`O=C(c1cccc([N+](=O)[O-])c1)N1CCN(S(=O)(=O)N2CCCCC2)CC1`: the “hERG current change (%, negative = inhibition) at 10uM” value is -15.2%.

`Cc1ccc(CSc2ncnc3c2cnn3-c2ccc(C)cc2)cc1`: the “hERG current change (%, negative = inhibition) at 10uM” value is 30.7%. Turning to `CC(=O)Nc1ccc(NS(=O)(=O)c2ccc3c(c2)oc(=O)n3C)cc1`, the “hERG current change (%, negative = inhibition) at 10uM” value is given as 20.2%.

With `CC(C)N(C(=O)CN1CCN(C(=O)C2COc3ccccc3O2)CC1)C(C)C` (centres unmarked), the “hERG current change (%, negative = inhibition) at 10uM” value was -0.817%. As to `CC(C)n1c(=NC(=O)c2ccco2)c(C#N)cc2c(=O)n3ccccc3cc21`, the “hERG current change (%, negative = inhibition) at 10uM” value is reported as -52.2%. Turning to `Cc1nc(CNC(=O)CC2C(=O)NCCN2Cc2ccc(F)cc2)cs1` (centres unmarked), the “hERG current change (%, negative = inhibition) at 10uM” value is reported as 11.9%. For `O=C(C[n+]1ccc2ccccc2c1)c1cccc2ccccc12.[Br-]`, the “hERG current change (%, negative = inhibition) at 10uM” value is -72.8%. With `COc1ccc(S(=O)(=O)n2cnc3ccccc32)cc1.Cl` the figure was 13.4%. With `O=S(=O)(c1ccc2c(c1)nc(COc1ccc(Cl)cc1)n2CC1CCCO1)N1CCOCC1` (centres unmarked) the figure was -65.2%. `N=c1c2c(ncn1CCN1CCOCC1)Oc1cc(O)ccc1C2c1ccccc1` (centres unmarked): the “hERG current change (%, negative = inhibition) at 10uM” value is on record as -42.9%.

With `COc1ccc(SCCN2CC[C@@H](NC(=O)OCc3ccccc3)CCC2=O)cc1`, the “hERG current change (%, negative = inhibition) at 10uM” value is given as -54.4%. On to `Cc1ccc(-n2c(-c3ccccc3)n[nH]c2=S)c(C)c1`, for which the “hERG current change (%, negative = inhibition) at 10uM” value was 7.9%. With `Cc1c(Cl)cnc(NC(=O)COC(=O)c2ccc([N+](=O)[O-])s2)c1Cl` the figure was 6.06%; with `Cc1ccc(-n2c(C)cc(/C=N/Nc3ccc([N+](=O)[O-])cn3)c2C)cc1`, -4.67%. As to `CN(C)S(=O)(=O)N1CCC(Oc2ccc(C(=O)NCCc3cscn3)cc2)CC1`, the “hERG current change (%, negative = inhibition) at 10uM” value came to 0.0832%. Take `O=C(NCc1ccccc1)c1cc2ccccc2o1`: the “hERG current change (%, negative = inhibition) at 10uM” value was found to be -4.68%. Consider `COc1ccc(CNc2ccc(Cl)cc2)cc1Cn1ccnc1`, for which the “hERG current change (%, negative = inhibition) at 10uM” value is listed as -20.3%. With `O=C(Cc1csc(NC(=O)Nc2cccc(Cl)c2)n1)NCc1ccccn1`, the “hERG current change (%, negative = inhibition) at 10uM” value is listed as -5.14%. Take `COc1ccccc1N1CCN(C2CCN(C3CCC(c4ccccc4)CC3)CC2)CC1.O=C(O)C(=O)O` (centres unmarked): the “hERG current change (%, negative = inhibition) at 10uM” value is -74.1%. The value for `COC(C(=O)Nc1ccc(S(=O)(=O)Nc2ccc(C)c(C)c2)cc1)c1ccccc1` (centres unmarked) was 15.3%. For the compound `Cc1cc(C)cc(NC(=O)NC2CCCCCCC2)c1`, the “hERG current change (%, negative = inhibition) at 10uM” value was -5.07%. On to `CCOC(=O)c1c(NC(=O)c2ccco2)sc2c1CCCC2`, for which the “hERG current change (%, negative = inhibition) at 10uM” value is 4.29%. With `Cc1cc(C)cc(N(CCC#N)C(=O)CSc2n[nH]c(N)n2)c1` the figure was 12.6%; with `CN1CCCN(C(=O)COc2ccc(F)cc2F)CC1`, -3.55%; with `C#CC[N+]1(CC#Cc2ccc(C)cc2)CCCCC1.[Br-]`, 4.84%. With `CCOc1ccccc1NC1=C(Cl)C(=O)N(c2ccc(OC)cc2)C1=O`, the “hERG current change (%, negative = inhibition) at 10uM” value is -10.4%.

On to `COc1cccc(NC(=S)NNC(=O)c2ccccc2OC(F)F)c1`, for which the “hERG current change (%, negative = inhibition) at 10uM” value was 12.3%.

Turning to `O=C(NCCO)c1cc2ccccc2c(=O)s1`, the “hERG current change (%, negative = inhibition) at 10uM” value is 6.96%. Regarding `CC(=O)c1ccc(Nc2ccc(-c3ccccc3C)nn2)cc1`, the “hERG current change (%, negative = inhibition) at 10uM” value turned out to be -17.5%.

Turning to `CCCNC(=O)CSc1nccn1Cc1ccco1`, the “hERG current change (%, negative = inhibition) at 10uM” value was 0.203%. `CCC1(c2ccccc2)NC(=O)N(CC(=O)Nc2ccccc2C(=O)NC2CCCC2)C1=O` (centres unmarked): the “hERG current change (%, negative = inhibition) at 10uM” value was -53.8%. The value for `C=CCCN(Cc1ccccc1)S(=O)(=O)c1ccccc1Br` was 3.42%; that for `Cc1ccccc1CCN1CCCC(CN(C)C(=O)c2ccc3ncccc3c2)C1` (centres unmarked) was -30.3%. With `COc1ccccc1NC(=O)N1CCC(C(=O)c2ccc(F)cc2)CC1`, the “hERG current change (%, negative = inhibition) at 10uM” value came out at 0.487%. In the case of `Cc1ccc(C(C)C)c(OCc2nn(CC(=O)c3ccc(Cl)cc3)c3[n+]2CCCCC3)c1.[Br-]`, the “hERG current change (%, negative = inhibition) at 10uM” value was -73.3%.

With `COc1ccc(CCNC(=O)c2cc(=O)n(C)c(=O)n2C)cc1OC`, the “hERG current change (%, negative = inhibition) at 10uM” value is -0.242%. The value for `S=c1[nH]nc(-c2ccccc2)n1/N=C/c1cccc(Br)c1` was 21.4%; that for `COCCn1c(SCC(=O)/C=C2\N(C)c3ccccc3C2(C)C)nnc1-c1ccncc1` was -37.4%.

Turning to `CC(C)CNS(=O)(=O)c1ccc(CCC(=O)N2CCN(c3ccccc3)CC2)cc1`, the “hERG current change (%, negative = inhibition) at 10uM” value is -91.3%.

In the case of `Cn1cc(CN2CCCC(CNC(=O)c3ccc4c(c3)OCO4)C2)c2ccccc21` (centres unmarked), the “hERG current change (%, negative = inhibition) at 10uM” value is -43.6%. With `c1ccc(-n2nnnc2-c2cnc(-c3cccnc3)nc2-c2cccs2)cc1`, the “hERG current change (%, negative = inhibition) at 10uM” value is listed as -10.6%. Take `C=CCn1c(SCC(=O)Nc2ccc(F)cc2)nnc1-c1cnccn1`: the “hERG current change (%, negative = inhibition) at 10uM” value is listed as -58.9%. Turning to `O=S(=O)(NC(=NC1CCCCC1)c1ccccc1)c1ccccc1`, the “hERG current change (%, negative = inhibition) at 10uM” value was -14.7%. As to `O=C(c1cccc(Cl)c1)C1CCCN(Cc2ccon2)C1` (centres unmarked), the “hERG current change (%, negative = inhibition) at 10uM” value was -26.3%.
